Source: PubChem
HCMV inh: qHTS Assay for inhibitors of the human cytomegalovirus (HCMV). HFF cells, HCMV-luciferase reporter, 72 h; hits give low values. activity change, negative = inhibition, % at 57.5 µM. actives 4.5% (n = 410,000); in the data active = activity change below about -60%; inconclusive = no clear call, values can overlap the other calls; inactive = above about -39%
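After 16 h attachment at 37C, HFF cells received test compound and HCMV-luciferase (1 PFU/cell); reporter luminescence read 72 h later, data normalized against buffer-only and known inhibitor Salinomycin.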
FMDV inh: High Throughput Screening for Foot and Mouth Disease Virus Antivirals; FMDV antiviral cell-based qHTS; Potency, µM (highest dose often 57.9 µM), hits mostly inhibitors; actives 1.2% (n = 410,000); AID 1159524, 2015; calls by dose curve; tested in HEK293T cells; note: read-out not given here; nearly all actives have a fitted effect of over 45% in size
Lassa entry inh: qHTS for Inhibitors of binding or entry into cells for Lassa Virus; Lassa virus pseudotype entry inhibition, cell reporter; Potency, µM (highest dose often 37.9 µM), hits mostly inhibitors; actives 1.2% (n = 300,000); calls by dose curve; tested in HEK293 cells; note: nearly all actives have a fitted effect of over 50% in size
VACV mCherry inh: qHTS for Stage-Specific Inhibitors of Vaccinia Orthopoxvirus: mCherry Reporter Primary qHTS | Vaccinia virus mCherry reporter infection, fluorescence | Potency, µM (titrated, usually from 36.5 µM), most hits filed as inhibitors | actives 0.63% (n = 310,000) | AID 720579, 2013; calls by dose curve; tested in A549 cells; note: nearly all actives have a fitted effect of over 35% in size
Marburg entry inh: qHTS for inhibitors of binding or entry into cells for Marburg Virus; Marburg virus pseudotyped entry inhibition, cell reporter; Potency, µM (top dose mostly 37.8 µM), most hits filed as inhibitors; actives 1.8% (n = 300,000); AID 540276, 2011; calls by dose curve; tested in HEK293 cells
VACV Venus inh: qHTS for Stage-Specific Inhibitors of Vaccinia Orthopoxvirus: Venus Reporter Primary qHTS. Vaccinia virus Venus reporter expression, fluorescence. Potency, µM (top dose mostly 36.5 µM), most hits filed as inhibitors. actives 0.46% (n = 330,000). AID 720580, 2013; calls by dose curve; tested in A549 cells; note: nearly all actives have a fitted effect of over 30% in size
Each line names hits and unclear results; the compound was inactive in the other large screens. In the library only some 6.5% were active in any assay of this set; here they are far more common.

CCN1C(C(=O)c2ccccc2)=C(OC(=O)c2ccc(Cl)cc2)c2ccccc2S1(=O)=O	HCMV inh -77
S=C(NCCc1ccccc1)Nc1cccc2cnccc12	HCMV inh -95, Lassa entry inh inconclusive
O=c1cc(-c2ccccc2)nc(Cc2c(Cl)cccc2Cl)[nH]1	VACV mCherry inh inconclusive
O=C(Cc1c[nH]c2ccccc12)N[C@@H](Cc1c[nH]c2ccccc12)C(=O)O	none
CC(=O)Nc1ccc(C(=O)NNC(=O)c2cccs2)cc1	HCMV inh -67
CCc1nn2c(=O)cc(COC(=O)c3ccccc3NC(=O)c3ccc(C(C)(C)C)cc3)nc2s1	HCMV inh inconclusive, Lassa entry inh inconclusive (no result: Marburg entry inh)
Cc1ccc(COC(=O)CN2C(=O)NC3(CCCCC3C)C2=O)cc1 (centres undefined)	none
Cc1[nH]c2ccc(C(=O)OCC(=O)NC3(C#N)CCCCC3)cc2c1C	FMDV inh inconclusive, Lassa entry inh 6.31µM, Marburg entry inh inconclusive, VACV Venus inh inconclusive
CCOC(=O)c1oc2ccc(CNC3CCCCC3)c(Cl)c2c1C	Lassa entry inh inconclusive, Marburg entry inh 7.3µM (no result: FMDV inh)
Cc1ccc(-c2nnc(Nc3ccccc3)o2)cc1	HCMV inh inconclusive, Lassa entry inh inconclusive, Marburg entry inh 1.6µM (no result: FMDV inh)
CCOC(=O)c1c(C)sc2c1N(C(=O)CCl)c1cc(Cl)ccc1S2	HCMV inh -96, FMDV inh 10µM, Lassa entry inh inconclusive, VACV mCherry inh inconclusive, Marburg entry inh inconclusive
Cc1ccc(NC(=O)N(C2=NCC(C)S2)c2ccccc2)cc1 (centres undefined)	Marburg entry inh inconclusive (no result: VACV mCherry inh, VACV Venus inh)
CCN(C(=O)CCc1nc(-c2ccc(C)cc2)no1)c1cccc(Cl)c1	none
CCOC(=O)c1c(NC(C)=O)c2c3c(sc2n1Cc1ccc(Cl)cc1)CCCC3	none (no result: Lassa entry inh)
COc1ccc(/C=N/NC(=O)c2cccnc2)cc1CSc1ccccn1	HCMV inh inconclusive, Marburg entry inh inconclusive
COc1ccccc1Nc1nn2c(=O)c3ccc(C(=O)NC4CCCCC4)cc3nc2s1	FMDV inh inconclusive (no result: Marburg entry inh)
COc1cc2c(cc1NC(=O)/C=C/c1ccccc1)oc1ccccc12	HCMV inh -64, Lassa entry inh inconclusive, Marburg entry inh inconclusive (no result: FMDV inh)
Cc1c(C(=O)NCCc2ccccc2)oc2ccc(S(=O)(=O)N3CCC4(CC3)OCCO4)cc12	FMDV inh inconclusive, Lassa entry inh 23µM, Marburg entry inh inconclusive
COc1ccccc1-c1cc2c(Nc3cccc(S(C)(=O)=O)c3)nccc2[nH]1	none (no result: FMDV inh, Lassa entry inh, VACV mCherry inh, Marburg entry inh, VACV Venus inh)
COc1ccc(C(=O)N/N=C(\C)c2cccc(NC(=O)c3ccc(F)cc3)c2)c(OC)c1	HCMV inh -60.6, VACV mCherry inh inconclusive, VACV Venus inh inconclusive
CCc1cc(CNC(=O)c2ccc(OC3CCN(C(C)=O)CC3)c(OC)c2)on1	none (no result: Lassa entry inh, VACV mCherry inh, Marburg entry inh, VACV Venus inh)
CC(C)(C)c1ccc(C(=O)N2CCC2(C)C(=O)NCc2ccc3c(c2)OCO3)cc1 (centres undefined)	FMDV inh inconclusive (no result: Lassa entry inh, Marburg entry inh)
CC(C)n1c(SCC(=O)Nc2nc3ccccc3s2)nc2c1c(=O)n(C)c(=O)n2C	FMDV inh 22.4µM, Marburg entry inh inconclusive
O=C(C1CCC1)N1CCCc2cc(S(=O)(=O)N3CCN(c4ccccc4)CC3)ccc21	FMDV inh inconclusive, Lassa entry inh 11µM (no result: Marburg entry inh)
COc1ccccc1/C=C/c1nc2ccccc2c(=O)o1	none (no result: Lassa entry inh, VACV mCherry inh, Marburg entry inh, VACV Venus inh)
COCCN(C(=O)Nc1ccc(OC)cc1)c1nc2ccccc2s1	HCMV inh -97
COc1cccc2sc(N3CCN(C(=O)c4ccco4)CC3)nc12	none
Cc1ccc(CN2C[C@@H](Sc3nc(C)cc(C)n3)C[C@H]2C(=O)N2CCN(c3ccccc3F)CC2)cc1	none (no result: HCMV inh, Lassa entry inh, Marburg entry inh)
COc1cc(C=NN=c2sc3ccccc3n2C)ccc1OCCO	none (no result: FMDV inh, Lassa entry inh, VACV mCherry inh, Marburg entry inh, VACV Venus inh)
COc1ccc2c(Sc3ccc(Cl)cc3)c(C(=O)N3CCC(C)CC3)[nH]c2c1	none
c1ccc2c(N3CCCCCC3)nc(CN3CCCCC3c3nccs3)nc2c1 (centres undefined)	VACV mCherry inh inconclusive (no result: HCMV inh, Lassa entry inh, Marburg entry inh)
COc1cccc(-c2nnc(NC(=O)c3ccc4ncsc4c3)o2)c1	Marburg entry inh 10µM
Cc1ccc(-c2cc(C(=O)N/N=C/c3ccc([N+](=O)[O-])o3)c3ccccc3n2)o1	Lassa entry inh inconclusive, VACV mCherry inh inconclusive, Marburg entry inh inconclusive, VACV Venus inh inconclusive
Cc1c(C(=O)N2CCCCC2)c(S(=O)(=O)Nc2ccc(F)cc2F)c(C)n1C	none
CCc1nc2c(OCc3cc(Cl)cc(Cl)c3)cccn2c1N(C)C(=O)c1ccccc1F	HCMV inh inconclusive (no result: Lassa entry inh, Marburg entry inh)
O=[N+]([O-])c1cc2cccnc2c2ncccc12	HCMV inh -96.8 (no result: Lassa entry inh, VACV mCherry inh, Marburg entry inh, VACV Venus inh)
COc1cccc(NC(=O)c2ccc(-c3ccc([N+](=O)[O-])cc3)o2)c1	HCMV inh inconclusive, Marburg entry inh inconclusive
Cc1nn(Cc2ccc(Cl)c(Cl)c2)c(C)c1NC(=O)c1sc2ccccc2c1Cl	FMDV inh 32µM, Lassa entry inh inconclusive, VACV mCherry inh inconclusive
O=C(Nc1nonc1NC(=O)c1cccs1)c1cccs1	HCMV inh -93, FMDV inh inconclusive, Lassa entry inh 8.9µM, VACV mCherry inh inconclusive, Marburg entry inh inconclusive, VACV Venus inh inconclusive
COc1ccc2cc3[n+](cc2c1OC)CCc1cc2c(cc1-3)OCO2	HCMV inh -95.6, FMDV inh inconclusive, Lassa entry inh inconclusive, Marburg entry inh inconclusive, VACV Venus inh inconclusive
COc1ccc2nc(NC(=O)CN(C)S(=O)(=O)c3cccs3)sc2c1	HCMV inh -72, VACV mCherry inh inconclusive
COc1cccc(CNC(=O)C2CCN(S(=O)(=O)c3ccc(Br)s3)CC2)c1	none
Cc1cccc(COCC(Cc2ccccc2)N2CCN(C(=O)c3ccc(Cl)c(Cl)c3)CCC2=O)c1 (centres undefined)	FMDV inh inconclusive, Lassa entry inh 14.6µM, VACV mCherry inh inconclusive, VACV Venus inh inconclusive
Cc1cccc(NC(=O)N2CCN(Cc3ccc4c(c3)OCO4)CC2)c1C	HCMV inh -75 (no result: Lassa entry inh, VACV mCherry inh, Marburg entry inh, VACV Venus inh)
Cc1cc(-c2ccc(C)c(S(=O)(=O)NCc3ccc(Br)cc3)c2)on1	HCMV inh -64.2 (no result: Lassa entry inh, VACV mCherry inh, Marburg entry inh, VACV Venus inh)
COc1ccc(OC)c2[nH]c(C(=O)N/N=C/c3ccccc3O)cc12	HCMV inh -92.5, FMDV inh inconclusive, VACV mCherry inh inconclusive, VACV Venus inh inconclusive (no result: Lassa entry inh, Marburg entry inh)
CCOC(=O)C1=C(C)NC2=C(C(=O)OC2)C1c1ccccc1 (centres undefined)	Marburg entry inh inconclusive
COc1cc(C(=O)NN=Cc2ccc(N(C)C)cc2)cc(OC)c1OC	HCMV inh -66.3, VACV Venus inh inconclusive (no result: Lassa entry inh, Marburg entry inh)
CC(=O)N1CCCc2cc(S(=O)(=O)N3CCCC(C(=O)Nc4ccc(C)c(F)c4)C3)ccc21 (centres undefined)	FMDV inh inconclusive (no result: Marburg entry inh)
